Values without a mark were called inactive.
How the values were obtained:
Assay in all cases: log2 ratio of Biotin-Ahx-Ub-VS probe labelling (fragment/DMSO); higher = less target engagement (more negative = stronger competition), active = hit call of the paper (q ≤ 0.05, log2 ratio ≤ -1)
Conditions in all cases: compound concentration: 200 uM; treatment time: 3 h
[1] = molecular target: T1, OTUD6B (UniProt Q8N6M0)
T1 sequence (whole entry): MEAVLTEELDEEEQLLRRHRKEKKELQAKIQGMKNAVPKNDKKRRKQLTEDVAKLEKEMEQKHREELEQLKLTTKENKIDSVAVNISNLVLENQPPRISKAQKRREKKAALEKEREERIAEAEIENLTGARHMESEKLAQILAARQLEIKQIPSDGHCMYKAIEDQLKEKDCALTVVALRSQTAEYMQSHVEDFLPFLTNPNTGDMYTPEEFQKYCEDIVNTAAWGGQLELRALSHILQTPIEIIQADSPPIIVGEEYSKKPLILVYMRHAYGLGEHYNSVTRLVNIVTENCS
Procedure, shortened: (§1)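 Lysate from HEK293T cells, 495 µg per sample in Tris/CHAPS/IGEPAL buffer with protease inhibitors, was treated for 3 h in triplicate with fragment at 200 µM or vehicle. Biotin-Ahx-Ub-VS was next added at 0.5 µM final for 1 h. The labelled DUBs were enriched with NeutrAvidin, digested with LysC and trypsin, and run by diaPASEF LC-MS/MS, with values given as average log2 fragment/vehicle ratios by unpaired t-test on global-median-normalised Spectronaut quantities of proteins with ≥2 unique peptides.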

[2] = molecular target: T2, OTUD7B (UniProt Q6GQQ9)
T2 sequence (whole entry): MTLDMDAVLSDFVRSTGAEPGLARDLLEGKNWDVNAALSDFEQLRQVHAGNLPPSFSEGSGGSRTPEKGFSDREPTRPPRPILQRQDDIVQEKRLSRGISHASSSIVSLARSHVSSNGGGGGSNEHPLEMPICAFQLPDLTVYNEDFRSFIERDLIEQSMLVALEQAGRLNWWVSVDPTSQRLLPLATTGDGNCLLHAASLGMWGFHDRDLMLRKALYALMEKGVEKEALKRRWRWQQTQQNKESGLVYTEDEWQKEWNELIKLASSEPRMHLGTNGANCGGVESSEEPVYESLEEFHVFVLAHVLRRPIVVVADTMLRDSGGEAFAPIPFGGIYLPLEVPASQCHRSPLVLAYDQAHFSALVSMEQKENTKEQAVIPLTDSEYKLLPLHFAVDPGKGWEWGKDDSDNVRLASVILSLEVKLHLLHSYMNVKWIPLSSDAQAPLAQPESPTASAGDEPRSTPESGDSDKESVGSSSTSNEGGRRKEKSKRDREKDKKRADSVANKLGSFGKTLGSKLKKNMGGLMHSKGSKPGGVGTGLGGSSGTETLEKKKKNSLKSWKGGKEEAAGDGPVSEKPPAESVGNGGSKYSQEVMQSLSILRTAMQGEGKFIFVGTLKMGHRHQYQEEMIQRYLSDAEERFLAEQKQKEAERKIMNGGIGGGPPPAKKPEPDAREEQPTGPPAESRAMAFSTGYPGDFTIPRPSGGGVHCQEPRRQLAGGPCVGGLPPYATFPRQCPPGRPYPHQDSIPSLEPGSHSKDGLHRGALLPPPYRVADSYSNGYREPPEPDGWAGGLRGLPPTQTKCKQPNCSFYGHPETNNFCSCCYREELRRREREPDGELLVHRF
Procedure, shortened: as §1

[3] = molecular target: PRPF8 (UniProt Q6P2Q9)
Procedure, shortened: as §1

[4] = molecular target: T3, PSMD7 (UniProt P51665)
T3 sequence (whole entry): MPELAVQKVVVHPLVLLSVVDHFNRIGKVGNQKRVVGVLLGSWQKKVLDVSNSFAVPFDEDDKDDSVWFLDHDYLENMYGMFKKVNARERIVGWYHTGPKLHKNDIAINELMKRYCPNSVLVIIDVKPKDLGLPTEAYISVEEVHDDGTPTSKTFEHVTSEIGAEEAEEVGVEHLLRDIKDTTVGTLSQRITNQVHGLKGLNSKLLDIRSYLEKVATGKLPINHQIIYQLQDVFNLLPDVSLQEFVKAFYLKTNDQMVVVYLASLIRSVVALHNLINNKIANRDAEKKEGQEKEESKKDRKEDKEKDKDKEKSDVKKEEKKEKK
Procedure, shortened: as §1

[5] = molecular target: UCHL1 (UniProt P09936)
UCHL1, sequence (P09936 whole entry, looked up): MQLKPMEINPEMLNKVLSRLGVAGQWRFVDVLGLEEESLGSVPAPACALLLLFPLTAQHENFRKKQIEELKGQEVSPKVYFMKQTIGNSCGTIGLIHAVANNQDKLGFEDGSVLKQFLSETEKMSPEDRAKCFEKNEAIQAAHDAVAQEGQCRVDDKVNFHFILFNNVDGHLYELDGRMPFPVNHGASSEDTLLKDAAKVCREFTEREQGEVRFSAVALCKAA
Procedure, shortened: as §1

[6] = molecular target: T4, UCHL3 (UniProt P15374)
T4 sequence (whole entry): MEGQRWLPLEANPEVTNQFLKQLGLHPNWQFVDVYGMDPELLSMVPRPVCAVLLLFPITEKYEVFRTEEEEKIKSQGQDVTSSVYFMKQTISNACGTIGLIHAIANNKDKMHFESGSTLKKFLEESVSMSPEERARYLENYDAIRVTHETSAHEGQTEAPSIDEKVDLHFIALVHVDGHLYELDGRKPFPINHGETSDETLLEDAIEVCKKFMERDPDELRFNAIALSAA
Procedure, shortened: as §1

[7] = molecular target: T5, UCHL5 (UniProt Q9Y5K5)
T5 sequence (whole entry): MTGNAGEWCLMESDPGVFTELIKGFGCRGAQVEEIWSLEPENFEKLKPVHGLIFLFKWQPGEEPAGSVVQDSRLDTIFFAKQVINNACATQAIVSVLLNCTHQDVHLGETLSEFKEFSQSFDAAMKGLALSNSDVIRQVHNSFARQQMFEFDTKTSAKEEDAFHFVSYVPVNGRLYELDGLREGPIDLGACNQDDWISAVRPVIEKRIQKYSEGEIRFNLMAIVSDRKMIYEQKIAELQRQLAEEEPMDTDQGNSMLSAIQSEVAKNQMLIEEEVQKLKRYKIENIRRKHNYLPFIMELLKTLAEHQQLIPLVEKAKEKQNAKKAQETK
Procedure, shortened: as §1

[8] = molecular target: USP10 (UniProt Q14694)
USP10, sequence (Q14694 whole entry): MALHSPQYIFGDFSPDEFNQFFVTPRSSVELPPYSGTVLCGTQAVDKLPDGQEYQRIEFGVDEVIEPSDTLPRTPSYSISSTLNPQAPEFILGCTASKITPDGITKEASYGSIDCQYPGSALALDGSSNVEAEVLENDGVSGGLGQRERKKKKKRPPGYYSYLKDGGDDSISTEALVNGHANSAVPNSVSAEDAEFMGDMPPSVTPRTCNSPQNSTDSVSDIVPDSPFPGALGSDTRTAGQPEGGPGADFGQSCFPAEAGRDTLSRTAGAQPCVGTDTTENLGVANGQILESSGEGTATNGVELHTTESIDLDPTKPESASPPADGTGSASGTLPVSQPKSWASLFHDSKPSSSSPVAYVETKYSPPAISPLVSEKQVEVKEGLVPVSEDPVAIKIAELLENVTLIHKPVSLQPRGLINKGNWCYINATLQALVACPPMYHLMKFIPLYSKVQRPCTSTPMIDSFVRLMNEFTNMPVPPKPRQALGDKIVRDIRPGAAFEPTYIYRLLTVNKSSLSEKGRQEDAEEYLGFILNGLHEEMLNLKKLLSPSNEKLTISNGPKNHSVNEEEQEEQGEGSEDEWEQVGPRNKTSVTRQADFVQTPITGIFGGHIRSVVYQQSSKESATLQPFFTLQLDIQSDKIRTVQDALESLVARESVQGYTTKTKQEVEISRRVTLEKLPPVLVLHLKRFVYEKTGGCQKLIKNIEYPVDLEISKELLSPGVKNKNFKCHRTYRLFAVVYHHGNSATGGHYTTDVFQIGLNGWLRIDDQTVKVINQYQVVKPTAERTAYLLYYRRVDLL
Procedure, shortened: as §1

[9] = molecular target: T6, USP15 (UniProt Q9Y4E8)
T6 sequence (whole entry): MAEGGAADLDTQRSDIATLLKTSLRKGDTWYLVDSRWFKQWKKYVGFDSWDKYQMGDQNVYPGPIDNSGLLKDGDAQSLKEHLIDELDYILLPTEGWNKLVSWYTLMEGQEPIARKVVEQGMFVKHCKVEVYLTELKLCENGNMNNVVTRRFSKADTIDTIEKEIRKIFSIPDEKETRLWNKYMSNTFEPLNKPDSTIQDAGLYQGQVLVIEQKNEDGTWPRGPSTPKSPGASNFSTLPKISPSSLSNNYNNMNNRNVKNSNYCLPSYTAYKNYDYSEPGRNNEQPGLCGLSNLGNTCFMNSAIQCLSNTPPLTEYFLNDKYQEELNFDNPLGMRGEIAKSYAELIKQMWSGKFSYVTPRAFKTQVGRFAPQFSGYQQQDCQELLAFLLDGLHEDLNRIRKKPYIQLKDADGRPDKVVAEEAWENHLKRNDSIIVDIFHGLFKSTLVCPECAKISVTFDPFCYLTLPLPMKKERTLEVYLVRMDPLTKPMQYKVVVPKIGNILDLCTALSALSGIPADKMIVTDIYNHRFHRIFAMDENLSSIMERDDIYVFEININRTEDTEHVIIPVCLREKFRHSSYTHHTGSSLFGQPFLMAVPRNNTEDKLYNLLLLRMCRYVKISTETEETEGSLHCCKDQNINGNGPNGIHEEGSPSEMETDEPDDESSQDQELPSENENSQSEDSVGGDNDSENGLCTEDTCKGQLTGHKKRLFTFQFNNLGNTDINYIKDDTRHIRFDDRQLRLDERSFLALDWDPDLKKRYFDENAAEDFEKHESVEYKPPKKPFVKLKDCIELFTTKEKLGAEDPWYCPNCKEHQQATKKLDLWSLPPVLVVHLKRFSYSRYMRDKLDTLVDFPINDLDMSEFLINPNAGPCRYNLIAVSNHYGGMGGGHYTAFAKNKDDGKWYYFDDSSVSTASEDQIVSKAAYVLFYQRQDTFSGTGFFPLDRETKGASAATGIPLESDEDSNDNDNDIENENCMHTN
Procedure, shortened: as §1

[10] = molecular target: USP16 (UniProt Q9Y5T5)
USP16, sequence (Q9Y5T5 whole entry, looked up): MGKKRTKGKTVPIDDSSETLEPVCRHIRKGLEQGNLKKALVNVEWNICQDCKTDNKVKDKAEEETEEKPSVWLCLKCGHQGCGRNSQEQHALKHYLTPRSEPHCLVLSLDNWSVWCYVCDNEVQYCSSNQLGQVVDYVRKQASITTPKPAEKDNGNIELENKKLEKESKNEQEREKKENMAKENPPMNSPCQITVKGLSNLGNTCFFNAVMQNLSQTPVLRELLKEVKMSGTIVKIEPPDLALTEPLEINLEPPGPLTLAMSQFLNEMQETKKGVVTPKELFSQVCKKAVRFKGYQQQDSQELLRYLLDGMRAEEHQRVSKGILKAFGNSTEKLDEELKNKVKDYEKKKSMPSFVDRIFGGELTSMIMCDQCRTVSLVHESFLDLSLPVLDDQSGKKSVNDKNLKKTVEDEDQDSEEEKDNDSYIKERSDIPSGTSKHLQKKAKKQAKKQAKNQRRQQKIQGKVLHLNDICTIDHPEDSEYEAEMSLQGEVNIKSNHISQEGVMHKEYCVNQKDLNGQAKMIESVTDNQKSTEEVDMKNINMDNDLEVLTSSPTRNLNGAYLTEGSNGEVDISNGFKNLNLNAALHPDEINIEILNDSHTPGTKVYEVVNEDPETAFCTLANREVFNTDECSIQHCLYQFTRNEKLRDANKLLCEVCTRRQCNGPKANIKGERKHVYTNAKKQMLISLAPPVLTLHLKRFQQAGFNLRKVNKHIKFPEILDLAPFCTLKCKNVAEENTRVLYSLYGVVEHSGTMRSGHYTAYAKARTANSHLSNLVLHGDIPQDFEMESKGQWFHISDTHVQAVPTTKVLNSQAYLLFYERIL
Procedure, shortened: as §1

O=C(CCl)N(C1CCCC1)C1CCS(=O)(=O)C1 (stereo not given)
log2 ratio of Biotin-Ahx-Ub-VS probe labelling [1]: -0.0743 | log2 ratio of Biotin-Ahx-Ub-VS probe labelling [2]: -0.147 | log2 ratio of Biotin-Ahx-Ub-VS probe labelling [3]: 0.17 | log2 ratio of Biotin-Ahx-Ub-VS probe labelling [4]: 0.00755 | log2 ratio of Biotin-Ahx-Ub-VS probe labelling [5]: -1.47 (active) | log2 ratio of Biotin-Ahx-Ub-VS probe labelling [6]: 0.248 | log2 ratio of Biotin-Ahx-Ub-VS probe labelling [7]: -0.176 | log2 ratio of Biotin-Ahx-Ub-VS probe labelling [8]: -0.0694 | log2 ratio of Biotin-Ahx-Ub-VS probe labelling [9]: -0.235 | log2 ratio of Biotin-Ahx-Ub-VS probe labelling [10]: -0.121

From the supplement of paper PMC11732987, “Enantioselective OTUD7B fragment discovery through chemoproteomics screening and high-throughput optimisation” (Communications Chemistry, 2025)
